“And” between values parts separate entries of the source, which are not always exact repeats. Identical values can stand only once. Results filed as inconclusive are left out. The source made the active and inactive calls. Calls come from the whole dose curve; as a rule, active = well fitted curve in the direction sought with a large enough effect; inconclusive = small, poorly fitted or top-dose-only effect, or another doubt; inactive = no such curve, though single readings can be large or run the other way.
% is set by controls: 0 for no effect and ±100 for the full control effect; potency is the fitted concentration of half-maximal effect.

This test is described as follows: qHTS Assay for Identifying Gametocytocidal Compounds (AID 743244).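 For max response: actives lower the fluorescent signal which means gametocytes are killed.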 The conditions noted are these: P. falciparum 3D7 stage III-V gametocytes, alamarBlue, 72 h; max response: active compounds read low. In short, it runs like this: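 In this qHTS viability screen, late-stage 3D7 gametocytes are incubated with compound for 72 h, then with alamarBlue for 24 h; reduced resorufin fluorescence marks killing.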
For `COC(=O)C1=C(C)NC(C)=C(C(=O)OC(C)(C)CN(C)CCC(c2ccccc2)c2ccccc2)C1c1cccc([N+](=O)[O-])c1` (configuration not stated), the max response is 7.33% (inactive) and 12.6% (inactive). In the case of `N[C@@H](COP(=O)(O)O)C(=O)O`, the max response is -4.33% (inactive) and 12% (inactive).

Take `CCOC(=O)C1=C(C)NC(C)=C(C(=O)OC)C1c1cccc([N+](=O)[O-])c1` (configuration not stated): the max response was 5.7% (inactive).

For the molecule `CCN1CCc2nc(N)oc2CC1`, the max response was 11% (inactive) and 14% (inactive). Still for that read-out and setting: to `CNC1(C)C2CCC(C2)C1(C)C` (configuration not stated) belongs 12.1% (inactive) and 8.7% (inactive). Take `CC1=NS(=O)(=O)c2cc(Cl)ccc2N1`: the max response was 4.85% (inactive). With `COc1ccc([C@@H]2Sc3ccccc3N(CCN(C)C)C(=O)[C@@H]2OC(C)=O)cc1`, the max response is -3.45% (inactive). Consider `COc1ccc2c(c1OC)C(=O)O[C@@H]2[C@H]1c2c(cc3c(c2OC)OCO3)CCN1C`, for which the max response was -4.58% (inactive) and 10.4% (inactive). On the same count and under the same terms, to `CC(C)[N+](C)(CCOC(=O)C1c2ccccc2Oc2ccccc21)C(C)C` belongs -5.05% (inactive) and 11.3% (inactive); to `CCO/C([O-])=N/c1c[n+](N2CCOCC2)no1`, -5.19% (inactive).

Turning to `O=C(CCNNC(=O)c1ccncc1)NCc1ccccc1`, the max response is -0.149% (inactive) and 4.87% (inactive). In the case of `C(=C\c1ccccc1)/CN1CCN(C(c2ccccc2)c2ccccc2)CC1`, the max response is -4.21% (inactive) and 5.87% (inactive).

In the case of `COCCCC/C(=N\OCCN)c1ccc(C(F)(F)F)cc1`, the max response is 20.1% (inactive). Turning to `CC(C)NCC(O)c1cc(O)cc(O)c1` (configuration not stated), the max response was 4.9% (inactive) and 20.6% (inactive). For the molecule `CCCCCCCC/C=C\CCCCCCCC(=O)NCc1ccc(O)c(OC)c1`, the max response was 0.654% (inactive) and 9.43% (inactive). Take `CC(=O)OCC1=C(C(=O)O)N2C(=O)[C@@H](NC(=O)Cc3cccs3)[C@H]2SC1`: the max response was 2.41% (inactive) and 26.5% (inactive). Turning to `O=C(O)CN(CCOCCOCCN(CC(=O)O)CC(=O)O)CC(=O)O`, the max response was -5.05% (inactive) and 25.1% (inactive). Same read-out and setting: the figure for `CCCCNc1c(C(=O)OCC)c(C)nc2c1cnn2CC` is -2.63% (inactive) and 24% (inactive). For the molecule `C[n+]1cc2c3c(ccc2c2ccc4cc5c(cc4c21)OCO5)OCO3`, the Potency is 3.16 µM (active).

For the molecule `Nc1c2c(nc3ccccc13)CCCC2O` (configuration not stated), the max response is -3.49% (inactive) and -6.56% (inactive).

`C[C@]12CCC(=O)C=C1CC[C@@H]1[C@@H]2CC[C@@]2(C)[C@H]1CC[C@]2(O)C(=O)CO`: the max response was -4.53% (inactive) and -8.22% (inactive). The same measure, in the same setting: the figure for `COc1ccc(CCN(C)CCCC(C#N)(c2cc(OC)c(OC)c(OC)c2)C(C)C)cc1OC` (configuration not stated) is 12.4% (inactive) and 4.11% (inactive); for `O=C(O)CN(CCN(CC(=O)O)CC(=O)O)CCN(CC(=O)O)CC(=O)O` it is 13% (inactive) and 27.1% (inactive); for `CN(C)C/C=C(/c1ccc(Br)cc1)c1cccnc1` it is -5.39% (inactive) and -10% (inactive). On to `c1cnc(N2CCN(Cc3ccc4c(c3)OCO4)CC2)nc1`, for which the max response was 1.5% (inactive). As to `c1cc(CN2CCCCC2)cc(OCCCNc2nc3ccccc3s2)c1`, the max response was -9.42% (inactive). On the same count and under the same terms, the figure for `OC(CCN1CCCCC1)(c1ccccc1)C1CCCCC1` (configuration not stated) is -12% (inactive) and 9.84% (inactive); for `FC(F)(F)c1ccccc1-n1ccnc1` it is 18.2% (inactive) and -13.7% (inactive); for `CN1CCN(C2=Nc3ccccc3Oc3ccc(Cl)cc32)CC1` it is 15.1% (inactive) and -7.99% (inactive).

With `CCN(CC)CCNC(=O)c1ccc(NC(C)=O)cc1`, the max response is 11.5% (inactive) and -3.43% (inactive). Consider `CN1C(=O)CC[C@H]1c1cccnc1`, for which the max response is 3.71% (inactive) and 23.6% (inactive).

For `CC(=O)OC(C)C[N+](C)(C)C` (configuration not stated), the max response is -4.19% (inactive) and 23.1% (inactive).

(Values after PubChem BioAssay (NCATS).)
